Source: PubChem BioAssay (National Center for Advancing Translational Sciences (NCATS))
An excerpt weighted towards active compounds, which were near 6.1% of everything screened.
D1 antag: human D1 dopamine receptor antagonism; P21728; HEK293 TREx D1 cells, calcium flux, dopamine EC80; stronger effect = lower value; activity change, negative = inhibition, % at 10 µM; 360,000 tested, 3.2% active; in the data active means activity change below about -30%; further: on the % scale 0 is the no-effect control and ±100 the full control effect
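Tetracycline-induced HEK293 Trex D1 cells, force-coupled to calcium, dye-loaded; compounds added and read 180 s, then EC80 dopamine added and calcium flux tracked kinetically another 180 s.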
D1 agonist: agonists of human D1 dopamine receptor; 360,000 tested, 1% active; HEK293 T-REx D1 cells, calcium flux, agonist mode; P21728; activation, % at 2 µM; in the data active means activation above about 30%; further: 0% is about no effect
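Tetracycline-induced HEK293 TREx D1 cells, force-coupled to calcium signalling, were dye-loaded with a no-wash calcium kit. Compound was pin-added after a 10 s baseline. Fluorescence was read kinetically at 1 cycle/s for 180 s, with calcium rises flagged as agonism.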
D3 ag: D3 dopamine receptor (human) agonism | P35462 | AID 652048 | D3R DiscoveRx beta-arrestin cells, luminescence, 90 min | max activation, % | 410,000 tested, 0.58% active; in the data active means max activation above about 30%; further: 0% is about no effect
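Cells at 1500/well, incubated overnight, then treated with pinned compounds (dopamine as control) for 90 min at 37 degrees C. DiscoveRx reagent added for 30 - 60 minutes at room temperature; luminescence read.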
D1 potentiator: enhances dopamine response at the human D1 receptor. P21728. HEK293 TREx D1 cells, calcium flux, dopamine EC20 potentiation. potentiation, % at 10 µM. 360,000 tested, 0.036% active; in the data active means potentiation above about 30%; further: 0% is about no effect
D3 antag: blocks the human D3 dopamine receptor. P35462. D3R cells, DiscoveRx beta-arrestin luminescence, antagonist mode; stronger effect = lower value. max response, negative = inhibition, %. 360,000 tested, 2.5% active. AID 652054; in the data active means max response below about -50%; further: on the % scale 0 is the no-effect control and ±100 the full control effect
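Cells expressing the human receptor were seeded at 1500 cells/well, incubated overnight at 37 degrees C in 5% CO2, then exposed to library compounds with dopamine controls for 90 minutes at 37 degrees C before luminescent detection.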
ERG-DNA inh: inhibitors of human ERG Ets domain-DNA interaction | P11308 | fluorescence polarization, His-ERG Ets domain / labelled DNA | Potency, µM (highest dose often 76.9 µM), for inactives: at the highest dose FP activity, negative = inhibition, hits mostly inhibitors | 370,000 tested, 0.028% active | AID 624246; active means well fitted inhibition curve with a large enough effect in the polarisation, with a control signal flat; the % refers to the polarisation;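 further: polarization taken with two DNA probes labelled with fluorescein and Texas red; potency means the concentration at half of the fitted maximal effect; % of control where 0% means no effect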
Target sequence (P11308 whole entry, looked up, the tested form may be a part): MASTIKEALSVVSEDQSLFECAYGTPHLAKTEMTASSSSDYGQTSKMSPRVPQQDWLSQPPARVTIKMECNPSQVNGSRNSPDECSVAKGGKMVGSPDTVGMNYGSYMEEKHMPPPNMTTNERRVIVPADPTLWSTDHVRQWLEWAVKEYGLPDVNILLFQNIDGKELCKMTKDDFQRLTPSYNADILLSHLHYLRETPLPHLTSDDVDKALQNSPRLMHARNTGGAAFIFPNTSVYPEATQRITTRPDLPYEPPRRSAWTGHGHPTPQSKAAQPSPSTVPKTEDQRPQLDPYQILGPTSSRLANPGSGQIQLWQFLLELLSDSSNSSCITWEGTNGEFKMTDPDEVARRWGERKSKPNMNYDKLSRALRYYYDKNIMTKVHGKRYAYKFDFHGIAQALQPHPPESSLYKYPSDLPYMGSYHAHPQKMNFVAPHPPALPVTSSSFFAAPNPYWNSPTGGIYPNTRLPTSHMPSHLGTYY
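His-tagged ERG Ets domain (1 uM in the protein solution; 300mM KCl, 50mM Tris-HCl, 1mM EDTA, 1mM DTT, pH 7.5) received compound, then a probe mix of 5 nM fluorescein-DNA and 100nM Texas-615-DNA. Fluorescence polarization was read for both dyes.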
Active calls of the source: *; ? = inconclusive; / = no result shown; ! = not confirmed by another sample; [ ] = remark or other dose.

SMILES	D1 antag	D1 agonist	D3 ag	D1 potentiator	D3 antag	ERG-DNA inh
CC(=O)Nc1ccc(S(=O)(=O)NCc2ccc(C(=O)NCc3ccc(Cl)cc3)cc2)cc1	-3	-1	-9	7	-19	4%
Nc1ccc(S(=O)(=O)N2CCOCCOCCOCCOCCOCC2)cc1	-7	3	-3	-1	-13	4%
CCCOc1ccc(C(=O)CCNc2ccc(C)c(Cl)c2)cc1	-7	3	-12	-3	-84*	/
Cc1ccc(CN2CCC(CNC(=O)c3cnn(-c4ccccc4)c3C3CCN(C(=O)OC(C)(C)C)CC3)CC2)cc1	3	2	3	2	/	-3%
CNc1ncnc2sc(-c3ccccc3)cc12	-38*	1	-15	-4	10	-1%
Cc1ccccc1C(=O)NNC(=S)NC(=O)c1cccs1	-29	136*	1	-9	23	7%
Cc1ccc(NC(=O)CC2Nc3cc(C)c(C)cc3NC2=O)c(C)c1 (stereo not drawn)	-8	1	-4	2	/	-2%
O=C1CC(c2ccccc2)CC(O)=C1C=NCCc1ccccc1 (stereo not drawn)	28	1	2	-2	3	-4%
CCOC(=O)Cc1c(C)nc(N)[nH]c1=O	-31*	3	-6	-2	-18	6%
O=C(COc1ccc(Cl)cc1)NCc1nnc(SCC(=O)Nc2ccc(F)cc2F)o1	-6	2	-13	-3	23	16%
Cc1ccc(OCc2ccc(C(=O)Nc3cc(C)on3)o2)c([N+](=O)[O-])c1	-13	2	-8	5	-12	-8%
CCn1c(SCC(=O)NCC(=O)Nc2ccc(F)cc2)nnc1-c1cccs1	16	0	3	-4	11	/
COc1cc(CNc2ncc(-c3ccc(Br)cc3)n2C)cc(OC)c1OC	-26	3	-26	-6	?	48%
Cc1nnc(SCc2cc(=O)n3cccc(C)c3n2)s1	-47*	0	-22	2	/	6%
Cc1cc(N2CCOCC2)c2c(N)c(Br)cc(C)c2n1	-15	4	2	0	-15	5%
Cc1ccc(C(C)C)cc1OCC(=O)NC1CCCCCCC1	22	2	-5	5	-15	0%
OC(CN1CCN(Cc2ccccc2)CC1)c1ccccc1 (stereo not drawn)	2	2	-2	-4	-22	13%
COc1ccccc1N1CCN(C(=O)C(=O)c2c[nH]c3ccccc23)CC1	-30*	7	-3	3	-19	9%
COc1ccc(CNC(=O)C(C)Sc2ccc(S(=O)(=O)N3CCOCC3)cn2)cc1 (stereo not drawn)	-32*	5	-1	2	-20	0%
CC(=O)Nc1ccc(Sc2ccccc2C(=O)Nc2ccc(F)cc2)cn1	-8	46*	7	2	6	-8%
Cc1nnc(SCC(=O)N2CCc3ccccc3C2)n1-c1ccccc1	-11	1	-4	1	-20	0%
COc1cc(/C=C2\Oc3cc(O)ccc3C2=O)ccc1O	7	63*	-4	-6	0	114%
C=CS(=O)(=O)c1ccc(Oc2ccc(S(=O)(=O)C=C)cc2)cc1	-17	22	-32	-11	-91*	-9%
Cc1ccc(/C=C2\SC(=S)N(/N=C/c3cc([N+](=O)[O-])ccc3O)C2=O)o1	-1	9	-4	-4	-75*	-3%
CN(CC(=O)OCC(=O)Nc1ccccc1)S(=O)(=O)c1ccc(Cl)cc1	-5	2	1	-6	11	1%
SMILES	D1 antag	D1 agonist	D3 ag	D1 potentiator	D3 antag	ERG-DNA inh
COc1cccc(C(NC(C)=O)c2nc(-c3ccc(C)c(C)c3)cs2)c1 (stereo not drawn)	/	/	6	/	-1	/
CCC(C)N(C(=O)COc1ccc(-c2nnco2)cc1)C1CCS(=O)(=O)C1 (stereo not drawn)	-54*	3	1	-13	21	6%
N#Cc1c(-c2ccccc2)cc(C2CC2)nc1SCC(=O)O	2	0	0	-4	-7	-3%
O=C(Nc1ccc(S(=O)(=O)Nc2nccs2)cc1)c1cccc(F)c1	-47*	6	0	-3	-21	20%
O=C(Cc1cccs1)NCc1cccc(Cl)c1	4	2	-4	-9	0	10%
O/N=C/c1ccccc1OCc1ccc(Cl)cc1	18	2	-7	2	8	1%
Clc1cccc(-c2ccc(CNCc3ccccn3)o2)c1	-24	12	-16	0	-27	1%
O=C(NCCO)C(=O)c1c(-c2ccccc2)cc2ccccn12	-31*	0	-3	-3	1	-10%
CC1(c2nnc(-c3ccncc3)o2)CC(c2ccc(Cl)cc2)=NO1 (stereo not drawn)	/	/	5	/	17	-3%
COc1cc(C(=O)Nc2nonc2-c2ccc(Cl)cc2)cc(OC)c1OC	14	30*	-8	3	/	-2%
COc1ccc(C(=O)NC2CCN(S(=O)(=O)c3ccccc3)CC2)cc1	14	-3	0	1	-20	10%
Cc1cc(C(=O)NCCCN2CCN(c3cc(Cl)ccc3C)CC2)n(-c2ccccc2)n1	-7	2	-12	2	-65*	-7%
COc1ccc(C(=O)CC(=O)C(=O)Nc2ccc(C)c(C)c2)cc1	-10	-1	-4	-1	-9	-2%
CC[C@@]1([C@@H]2O[C@@H]([C@H]3O[C@@](O)(CO)[C@H](C)C[C@@H]3C)C[C@@H]2C)CC[C@H]([C@]2(C)CC[C@]3(C[C@H](O)[C@@H](C)[C@@H]([C@@H](C)[C@@H](OC)[C@H](C)C(=O)O)O3)O2)O1 (stereo in doubt)	/	/	75*!	/	/	/
CC(C)c1nc(SCC(=O)c2c[nH]c3ccccc23)n[nH]1	-20	1	-41	4	-61*	-3%
CCc1nn(CC(=O)NCCCc2ccccc2)c(=O)c2cc3ccccc3n12	10	-2	0	-3	/	-11%
CCOC(=O)c1cnc2ccc(C)cc2c1Nc1ccc(N2CCOCC2)cc1	-7	1	12	0	-59*	-2%
O=S1(=O)c2ccccc2N(Cc2ccc(Cl)cc2)c2ccccc21	3	32*	-18	-4	/	6%
CN(C)c1ccc(N=Nc2ccccc2Br)cc1	31	2	-15	-4	-26	-1%
C=CCN1C(=O)/C(=C/c2ccc(O)c(OC)c2)S/C1=N/c1nccs1	-3	130*	5	7	-17	/
Cc1ccc(N(CC(=O)Nc2ccc3c(c2)OCCO3)S(C)(=O)=O)cc1	-22	2	-12	-4	-89*	-1%[15.4 µM]
